Anthrax LF inh2: inhibitors of Bacillus anthracis lethal factor protease; P15917; inhibition, % at 10 µM; 0.12% of 360,000 active; multiplex microsphere protease cleavage assay, LF; further: plate controls were buffer without enzyme for full effect and enzyme alone for no effect
Autofluor counter: compound fluorescence in toxin protease inhibitor counterscreen; 3.1% of 360,000 active; fluorescence intensity (test concentration not listed); compound autofluorescence counterscreen, microsphere flow cytometry; active compounds read high; in the data active means fluorescence intensity above about 16000; inconclusive means no clear call, values can overlap the other calls
BoNT-A LC inh2: BoNT A light chain protease inhibition; multiplex microsphere protease substrate cleavage, flow cytometry; inhibition, % at 10 µM; 0.17% of 360,000 active; further: plate controls were buffer without enzyme for full effect and enzyme alone for no effect
BoNT F protease: blocks Botulinum neurotoxin F light chain protease; inhibition, % at 10 µM; 0.22% of 360,000 active; AID 588497; Multiplex microsphere protease cleavage assay, flow cytometry; in the data active means inhibition above about 35%, passing the limit was not always enough; inconclusive means no clear call, values can overlap the other calls; further: plate controls were buffer without enzyme for full effect and enzyme alone for no effect
PriA SSB inh: K. pneumoniae PriA-SSBct interaction inhibition; inhibition, % at 33 µM; AlphaScreen SSBct-PriA binding, biotinylated peptide; 0.6% of 430,000 active; AID 1272365; in the data active means inhibition mostly above about 37%, no sharp cut-off; inactive means mostly below about 20%;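 further: plate controls were negative control peptide for no effect and reference peptide for full effect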
The depositor's hits bear a star; i = inactive; u = inconclusive; x = not tested or not shown; + = active, no number. Shown are actives, neighbours in structure and some others; about 3.1% of the full set was active somewhere. Unless noted, no stated cut-off is given here; in the data, active means inhibition above about 30%; inconclusive means no clear call, values can overlap the other calls; inactive means below that.

SMILES | Anthrax LF inh2 | Autofluor counter | BoNT-A LC inh2 | BoNT F protease | PriA SSB inh
Cc1ccc2nc(C3CN(C(=O)c4ccccc4Br)C3)[nH]c2c1 | x | x | x | x | 0.0
COc1ccccc1C(=O)NC1CCN(C(=O)c2cc(-c3ccc(F)cc3)n[nH]2)CC1 | x | x | x | x | -22.0
C=CCNC(=S)Nc1sc2c(c1C(=O)OCC)CC(C(C)C)OC2 (stereo unspecified) | 0.3 | 22389* | 0.5 | 0.1 | 60.5*
O=C(CC1SC(=O)N(c2ccccc2)C1=O)Nc1ccccc1 (stereo unspecified) | -2.7 | 21831* | 0.8 | -4.0 | -6.3
CC(=O)Nc1nc(COc2ccc3ccccc3c2)cs1 | -8.4 | 23460* | -1.6 | -1.3 | -13.8
Oc1ccccc1-c1nc(NC2CCCC2)c2ccccc2n1 | 5.8 | 3765 | 0.3 | -5.9 | 2.4
O=c1c2ccccc2c(-c2nc(-c3ccc4c(c3)OCO4)no2)cn1-c1ccc(Cl)cc1 | x | x | x | x | 7.0
COCCn1c(C2CCCCC2)nc2sc3ccccc3c(=O)c2c1=O | 0.6 | 22628* | 1.5 | 2.9 | 1.0
O=C(Nc1ccc2c(c1)N(C(=O)c1cccs1)CC2)C1c2ccccc2Oc2ccccc21 | x | x | x | x | -12.0
Cc1ccc(/C=N\Nc2cn[nH]c(=O)c2Cl)cc1 | -1.0 | 23558* | 0.8 | -5.4 | x
CCCCCn1c(CN2CCN(Cc3ccccc3)CC2)nc2c1c(=O)n(C)c(=O)n2C | -8.0 | 20660* | 4.6 | 6.6 | -9.3
Cc1ccc(NC(=S)N2CCC(N(C)CC3CCCO3)CC2)c(C)c1 (stereo unspecified) | 2.3 | 19642* | 9.7 | 12.5 | -2.1
O=C1NCCN1C(=O)N(c1ccccc1)c1ccccc1 | 3.7 | 22362* | 0.9 | 1.3 | -18.3
CCOc1ccccc1CNC(=O)C1CCC(=O)N1C(C)C (stereo unspecified) | 0.2 | 22457* | 2.9 | 6.8 | -10.5
O=C(Nc1ccc2c(c1)OCO2)c1cc(OCc2ccccc2)no1 | x | x | x | x | -2.0
Cc1cccc(NC(=O)CC(NCC2CCCO2)C(=O)O)c1C (stereo unspecified) | x | x | x | x | -15.0
O=C(NN=Cc1ccco1)c1ccccn1 | x | x | x | x | 59.6*
Cc1ccc(C(=O)NCC(=O)OCC(=O)NC(C)C2CC3CCC2C3)cc1 (stereo unspecified) | 3.0 | u | 4.4 | 5.9 | -0.7
O=Cc1ccc(O)c2ncccc12 | 1.0 | 2975 | 2.1 | 23.7 | 93.8*
Cc1ccc2sc(N(CCCn3ccnc3)C(=O)c3ccco3)nc2c1C | x | x | x | x | 87.8*
COc1ccc(CCNC(=O)NC(C)Cc2ccco2)cc1 (stereo unspecified) | x | x | x | x | 4.0
Cc1ccccc1-c1nc(C#N)c(N2CCCC(C)C2)o1 (stereo unspecified) | x | x | x | x | 65.8*
CC(C)C1C(C#N)=C(N)Oc2n[nH]c(-c3cccs3)c21 (stereo unspecified) | 1.5 | 3765 | -0.2 | 8.2 | -18.4
CCOC(=O)c1c(C)c(C(=O)NC2CCCCCC2)c(C)n1C | 2.7 | 21622* | u | 5.1 | 2.8
Cc1nc(Oc2ccccc2)cc(N2CCN(S(=O)(=O)Cc3ccccc3)CC2)n1 | x | x | x | x | -1.0
SMILES | Anthrax LF inh2 | Autofluor counter | BoNT-A LC inh2 | BoNT F protease | PriA SSB inh
O=C(O)CC(C(=O)O)c1ccccc1F (stereo unspecified) | x | x | x | x | -7.0
O=C(Nc1ccc2c(c1)oc1ccccc12)c1ccncc1 | -2.8 | 16791* | -1.0 | -3.5 | -5.6
COC(=O)C1CC(Oc2ccccc2F)CN1C(=O)Nc1ccc(OC)cc1OC (stereo unspecified) | x | x | x | x | -1.0
CC(=O)OC1(C(F)(F)F)Oc2ccccc2NC1=O (stereo unspecified) | 2.3 | 18158* | u | 7.3 | -4.0
CCCCCOC(=O)C1C2C=CC3(CN(c4ccccc4C)C(=O)C13)O2 (stereo unspecified) | 0.3 | 21724* | 1.3 | 1.7 | -9.2
O=S(=O)(NCc1ccc2c(c1)OCO2)c1ccc2oc3ccccc3c2c1 | -0.8 | 16406* | -0.2 | 1.5 | -17.5
CCOC(=O)c1c(-c2cccc([N+](=O)[O-])c2)cn2ccccc12 | -1.7 | 4292 | -0.6 | -2.9 | 7.7
O=C(CCc1ccc(S(=O)(=O)NCc2ccccc2)cc1)NCc1ccc2c(c1)OCO2 | -3.7 | 10926 | 0.9 | 1.0 | -17.7
CC(C)Oc1ccc(C(=O)N2CCC(Cn3c(C(F)(F)F)nc4ccccc43)CC2)cc1 | x | x | x | x | -14.0
Cc1ccc(-n2nnc(C(=O)N3CCCc4ccccc43)c2C)cc1 | x | x | x | x | -12.0
Cc1ccc(NC(=O)CNc2ccc(OC(C)C)cc2)c(C)c1 | -7.6 | 19175* | 2.8 | -19.9 | 15.3
CCCCNC(=O)CCCCCn1c(=O)[nH]c2cc(OC)c(OC)cc2c1=O | -11.0 | 19264* | u | -0.8 | -6.9
Cc1cc(=O)oc(C)c1C(=O)NCc1ccccn1 | -1.3 | 20680* | -2.2 | -1.1 | 4.7
Brc1c(CSc2nncn2-c2ccccc2)nc2sccn12 | -5.5 | 19506* | 3.2 | 4.9 | -4.3
COc1ccc(C2N(C(=O)N3CCOCC3)CCN2S(=O)(=O)c2ccc(C)cc2)cc1 (stereo unspecified) | 1.2 | 22397* | 0.0 | -0.7 | -6.4
COC(=O)c1c(N)sc2c1CCN(C(C)=O)C2 | x | x | x | x | 5.0
Cc1cc(C)c(C)c(S(=O)(=O)NCCC(=O)N2CCC(n3ccnn3)C2)c1C (stereo unspecified) | x | x | x | x | -1.0
O=S(=O)(NCc1ccco1)c1ccc(S(=O)(=O)N2CCCCC2)cc1 | -5.9 | 23145* | -1.4 | -3.8 | -2.6
CCOc1ccc2nc(NC(=O)Cc3csc(NC(=O)c4ccccc4)n3)sc2c1 | x | x | x | x | 9.0
Fc1ccc(CSc2nnc(Cc3ccccc3)o2)cc1 | x | x | x | x | -31.0
O=C(Nc1ccc(S(=O)(=O)NCCc2ccccc2)cc1)c1ccco1 | -1.6 | 23096* | 1.0 | -0.5 | -0.7
CCNC(=O)c1cc(Br)ccc1Cl | -1.2 | 16959* | -2.4 | -0.5 | -10.8
Clc1ccc(N2CCN(c3ncnc4scc(-c5ccc(Br)cc5)c34)CC2)cc1Cl | x | x | x | x | 5.0
O=C(c1cc2c(=O)n3ccccc3nc2s1)N1CCOCC1 | 0.3 | 21556* | -3.4 | -3.5 | -4.6
CCOC(=O)c1ccc(S(=O)(=O)N2CCN(c3ccc(-c4ccco4)nn3)CC2)cc1 | x | x | x | x | -4.0
CCOC(=O)c1sc2nc(N3CCOCC3)c3c(c2c1N)CCC3 | -3.4 | 8707 | 0.3 | -9.2 | -2.6
Cn1c(=O)oc2cc(S(=O)(=O)NC3CCCCCCC3)ccc21 | -3.3 | 16482* | -0.7 | -2.5 | -5.0
Cn1c(C(O)c2ccccc2F)nc(Cl)c1Cl (stereo unspecified) | -2.3 | 22133* | 0.0 | -0.2 | -19.8
COc1ccccc1N1CCN(c2nc3c(-c4cccc(C(F)(F)F)c4)nnn3c3ccc(Cl)cc23)CC1 | x | x | x | x | -12.0
CCOC(=O)Nc1cccc(OCC(=O)Nc2ccccc2OCC)c1 | -2.6 | 22734* | -0.6 | -1.7 | -2.3
